The list is not random: actives were taken first. Their share in the collection is about 2.5%.
Apoferritin bind: candidate novel general anesthetic via apoferritin binding; P02791; apoferritin/1-aminoanthracene competitive binding, fluorescence; Potency, µM (top dose mostly 77.5 µM), without a hit: at the highest dose activity change, negative = displacement, usual class: inhibitors; hit rate 0.074% among 350,000; also: potency is read from the fitted curve at half-maximal effect; % is scaled to controls: 0 for no effect and ±100 for the full control effect; nearly all actives have a fitted effect of over 20% in size
Target sequence (P02791 2-175 limits assumed): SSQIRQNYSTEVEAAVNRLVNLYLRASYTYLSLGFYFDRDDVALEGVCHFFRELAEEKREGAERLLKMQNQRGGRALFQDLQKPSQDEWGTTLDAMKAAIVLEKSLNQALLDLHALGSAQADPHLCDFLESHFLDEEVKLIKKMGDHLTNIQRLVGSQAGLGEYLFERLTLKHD
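Horse-spleen apoferritin (10 uM) was mixed with 50% saturated 1-aminoanthracene in PBS, exposed to compounds for 10 min at room temperature, and read for fluorescence (ex 380 nm, em 535 nm). Competitive displacement was fitted with a four-parameter Hill equation.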
CCT chaperon mod: cytosolic chaperonin activity modulation. purified chaperonin ATPase assay, HTRF ADP detection, 30 min. hit rate 0.3% among 360,000. activity change, % (test concentration not listed), hits read low. AID 651819; in the data active = activity change below about -30%; also: % is scaled to controls: 0 for no effect and ±100 for the full control effect
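TRiC at 40 or 20 nM final (batch-dependent) in 30 mM Tris pH 7.4, 100 mM KCl, 5 mM MgCl2, 1 mM DTT, with compound at single 76 uM and 10 uM ATP, 30 min at 37 deg C. ADP detected by HTRF Transcreener, 665/615 ratio.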
TDP-43 yeast inh: rescues yeast growth from TDP-43 toxicity; TDP-43 expressing yeast growth rescue, BacTiter-Glo, 24 h; Potency, µM (doses to about 46.1 µM), for the others: at the highest dose growth rescue (activation), actives largely listed as activators; hit rate 1.8% among 410,000; also: potency is read from the fitted curve at half-maximal effect; % of control where 0% means no effect; nearly all actives have a fitted effect of over 50% in size
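Yeast cells expressing TDP-43 under galactose induction are exposed to compounds for 24 hr at 30 deg C. BacTiter-Glo luminescence measures growth, so protective compounds score as activators.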
Akt phos inh: Akt phosphorylation inhibition; Neuro2A IGF-stimulated pAkt S473 HTRF, 20 min; stronger effect = lower value; activity change, % for hits at 50 µM; hit rate 0.32% among 360,000; AID 651550; in the data active = activity change below about -80%; inconclusive = mostly about -51% to -80%; also: % is scaled to controls: 0 for no effect and ±100 for the full control effect
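Neuro2A cells in DMEM with 0.5% FBS, overnight at 37 deg C, given compound at single 50 µM final, then IGF (6 nM final) for 20 min at 37 deg C. Lysed; phospho-Akt Ser473 by HTRF after 24 h, 665/615 ratio.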
aSyn rescue: inhibitors of alpha-synuclein toxicity in yeast. Yeast expressing alpha-synuclein, growth rescue, BacTiter-Glo, 24 h. Potency, µM (top dose mostly 46.1 µM), for inactives: at the top dose growth rescue (activation), hits mostly activators. hit rate 0.14% among 370,000; also: potency is read from the fitted curve at half-maximal effect; % of control where 0% means no effect; nearly all actives have a fitted effect of over 65% in size
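Galactose-induced alpha-syn yeast (OD600=0.02, raffinose-pregrown) + pinned cpd, 24 hr, 30 deg C; growth by BacTiter-Glo luminescence. Growth restoration scores as activation.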
Mito fusion yeast: mitochondrial division inhibition or fusion activation; S. cerevisiae fusion-defective mutant growth rescue, CellTiterGlo 48 h; Potency, µM (top dose mostly 46.1 µM), without a hit: at the highest dose growth rescue (activation), usual class: activators; hit rate 0.23% among 320,000; AID 485298; also: potency is read from the fitted curve at half-maximal effect; % of control where 0% means no effect; nearly all actives have a fitted effect of over 45% in size
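Growth-rescue viability read-out: after 48 h at the non-permissive 37C in glycerol/ethanol YPEG, yeast mitochondrial fusion mutants are measured by CellTiterGlo luminescence; compounds (23 nl pinned per well) restoring growth score as division inhibitors or fusion activators.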
Starred values were filed as active, the others as inactive; i = inactive; ? = inconclusive; / = not tested or not shown; ! = not confirmed by another sample; [ ] = remark or other dose. Unless noted, calls follow the shape of the dose curve; as a rule, active = well fitted curve in the direction sought with a large enough effect; inconclusive = small, poorly fitted or top-dose-only effect, or another doubt; inactive = no such curve, though single readings can be large; an effect the other way counts as inactive or inconclusive.

SMILES	Apoferritin bind	CCT chaperon mod	TDP-43 yeast inh	Akt phos inh	aSyn rescue	Mito fusion yeast
C=CCOc1ccc2c(OC)c3ccoc3nc2c1OC	-5%	0	11µM*	i	-3%	12%
C=C1c2ccccc2O[C@H](C(=O)OCC)[C@@H]1CC(C)(C)c1ccccc1	-13%[110 µM]	/	/	/	/	/
CN1C(=S)N(c2cccnc2)C(=O)/C1=C\c1ccc(C(C)(C)C)cc1	-16%	1	16µM*	i	?	-8%
Nc1nc(-c2cccs2)c(-c2cccs2)s1	2%	-1	16µM*	i	-11%	-16%
COc1ccc(-c2nc3n(c(=O)c2C#N)CCCS3)cc1	-23%	0	16µM*	i	5%	-11%
CC(=O)Nc1ccc(/C=C2\C=Cc3ccccc32)cc1	/	/	/	/	-32%	/
O=C(Oc1ccc(Cl)c2cccnc12)c1cccnc1	-17%	3	11µM*	i	28%	2%
COc1ccc(-c2ccccc2)cc1NC(=O)C1(C)CCN1C(=O)C(C)C (stereo not drawn)	/	-1	35µM*	i	2%	/
C(=Nc1ccc(/C=C/c2ccnc3ccccc23)cc1)c1ccco1	/	/	/	/	-3%	/
Cc1cc(Nc2ccccc2)n(-c2ccc(Br)cc2)n1	6%	0	?	i	11%	3%
Cc1ccc(S(=O)(=O)CCc2nc3ccccc3s2)cc1	-8%	-3	18%	-101%*	3%	0%
O=C(Nc1cccc(Oc2ccccc2)c1)C1Cc2c(-c3ccccc3)ccnc2O1 (stereo not drawn)	/	0	-2%	i	-7%	/
O=C(C1CCCCC1)N(CCN1CCN(c2ccccc2CO)CC1)c1ccccn1	-3%	/	/	/	/	/
COc1ccc(S(=O)(=O)NCCSC(C)(C)C)c(Cl)c1Cl	16µM*	1	-1%	i	-10%	1%
Cc1ccc2nc(Cl)c(C3CC(c4ccco4)=NN3C(=O)CCCC(=O)O)cc2c1 (stereo not drawn)	-6%	-109*	-15%	i	6%	0%
c1ccc(Sc2ncnc3ccccc23)cc1	-1%	1	13µM*	i	9%	-20%
Cc1ccc(-c2nnn3c2nc(NCC(C)c2ccccc2)c2ccccc23)cc1 (stereo not drawn)	85%	/	16%	/	/	/
Cc1ccnc2nc(C(=O)Nc3ccc(N4CCOCC4)cc3)nn12	-8%	0	3%	-103%*	0%	-5%
COc1cccc(Nc2nc(-c3ccccc3)c3cc(C)ccc3n2)c1	37%	/	4%	/	/	/
CC(=O)OCC1OC(C#Cc2ccc(Cl)cc2)C=CC1OC(C)=O (stereo not drawn)	6%[15.3 µM]	/	/	/	/	/
COc1ccc(N=Nc2c(C)n[nH]c2C)cc1	?	-4	25%	i	6%	-1%
Nc1nn(-c2ccccc2)c(N)c1N=Nc1ccc2c(c1)OCO2	-24%	-8	18µM*	i	-15%	6%
Cc1ccc(NC(=O)N2CCCC(c3nc(-c4ccc(F)cc4)no3)C2)cc1 (stereo not drawn)	-14%	-1	35µM*	i	6%	23%
CC(=O)C1=CCC(c2ccccc2Cl)N(S(=O)(=O)c2ccc(C)cc2)C1 (stereo not drawn)	/	1	20µM*	i	2%	/
FC(F)Sc1ccc(NC(=S)NC2CCCCC2)cc1	-22%	0	16%	i	-17%	2%
SMILES	Apoferritin bind	CCT chaperon mod	TDP-43 yeast inh	Akt phos inh	aSyn rescue	Mito fusion yeast
COc1ccc(NC(=O)c2cc3ccccc3o2)c(OC)c1	125%	/	10%	/	/	/
CC=Cc1cc(OC)c2c(c1)C(C)C(c1ccc(O)c(OC)c1)O2 (stereo not drawn)	/	-4	35µM*	i	?	/
COc1cccc(/C=C/c2nccc3ccccc23)c1OC	/	/	/	/	-13%	/
COc1ccc(C(=O)C(=O)N2CCC(c3ccccc3)CC2)cn1	/	/	27%	i	16µM*	/
S=c1[nH]c2ccccc2n2cccc12	3%	-1	13µM*	i	0%	-26%
CCOc1cc(S(=O)(=O)NC2CCCC2)ccc1Cl	-4%	-1	20µM*	i	0%	6%
O=C1c2ccsc2SCCN1Cc1ccc(Cl)cc1Cl	?	0	0%	-106%*	3%	-7%
